Experimental data taken from PubChem BioAssay.
The source made the active and inactive calls.

Assays:
[1] = target: Albumin (Bos taurus) (UniProt P02769); test: compounds binding labelled BSA control protein – biochemical, small-molecule microarray, Alexa647 label, 635/667 nm fluorescence, artefact control for SMM control protein annotation, profiling panel (AID 1118); settings: BSA-A647 binding, fluorescence 635 nm, higher = more signal;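 further: score merges 667 nm emission intensity and signal-to-noise per printed compound spot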
[2] = probe aXIP binding to arrayed compounds – biochemical, NeuroSMM set, 635/667 nm fluorescence, primary screen (AID 1119); settings: small-molecule microarray, higher = more signal, called active from +8 up or from −8 down;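 further: probe is the protein aXip251-270 applied at 1 µg/mL to compound-printed slides; binding of probe to printed compounds measured as 667 nm fluorescence plus signal to noise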
[3] = probe aNOTCH3 binding on compound microarray – biochemical, small-molecule microarray, 635/667 nm fluorescence, primary screen (AID 1120); settings: higher = more signal;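 further: probe is a biotin-tagged antibody raised against NOTCH3 rather than NOTCH3 protein; score merges spot fluorescence near 667 nm with spot signal to noise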
[4] = probe aNOTCH2 binding on compound microarray – biochemical, small-molecule microarray, 635/667 nm fluorescence, primary screen (AID 1121); settings: higher = more signal;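 further: score merges feature fluorescence read at 667 nm with its signal to noise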
[5] = target: Carbonic anhydrase 2 (Homo sapiens) (UniProt P00918); test: compounds binding carbonic anhydrase 2 – biochemical, small-molecule microarray, Alexa647-labelled CAII, profiling panel (AID 1122); settings: CAII-A647 binding fluorescence, higher = more signal
[6] = COS7 lysate on small-molecule microarray, probe aHis, 635 nm (AID 1123); settings: COS7 cell lysate, fluorescence, higher = more signal;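 further: z-score combines 667nm fluorescence intensity with signal-to-noise per printed compound spot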
[7] = probe aLAP1 signal on lysate-treated microarray – cell lysate, small-molecule microarray, COS7 lysate, primary screen (AID 1124); settings: probe aLAP1, fluorescence, higher = more signal;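 further: lysate comes from COS7 cells expressing LAP1 and is applied at 0.3 µg/mL; score merges spot fluorescence near 667 nm with signal-to-noise over triplicate slides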
[8] = test system: Sam68 (KHDRBS1); test: compounds binding KHDRBS1 protein – biochemical, small-molecule microarray, 635 nm fluorescence, primary screen (AID 1125); settings: higher = more signal;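 further: score merges 667 nm channel intensity with signal to noise over triplicate slides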
[9] = test system: Chordin-like protein 2 (CHRDL2); test: compounds binding chordin-like 2 – biochemical, small-molecule microarray, 635 nm fluorescence, primary screen (AID 1126); settings: fluorescence 635 nm, higher = more signal;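 further: printed compound slides probed with Chrdl2 protein at 4 µg/mL for 1 h at 4 C; score merges 667 nm emission intensity with signal to noise over three replicate slides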
[10] = target: Concanavalin-A (Canavalia ensiformis) (UniProt P02866); test: compounds binding concanavalin A lectin – biochemical, small-molecule microarray, Alexa647 label, 635 nm, artefact control for SMM control protein annotation, primary screen (AID 1127); settings: ConA-A647 binding fluorescence, higher = more signal;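 further: z combines 667 nm emission intensity with signal-to-noise across three replicate slides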
[11] = compounds binding Alexa647 anti-His antibody – biochemical, small-molecule microarray, 635 nm fluorescence, artefact control for SMM control protein annotation, primary screen (AID 1128); settings: higher = more signal;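 further: score merges feature fluorescence with signal-to-noise for each printed compound spot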
[12] = test system: Human papillomavirus type 1a E7 protein (residues 1-88); test: HPV1a E7 small-molecule binders, primary screen, biochemical, small-molecule microarray, residues 1-88, 635 nm (AID 1129); settings: small-molecule microarray binding, fluorescence 635 nm; higher = more signal
[13] = target: Focal adhesion kinase 1 (Homo sapiens) (UniProt Q05397); test: PTK2 protein binding on printed compound slides – biochemical, small-molecule microarray, 635/667 nm fluorescence, BSA, DTT, primary screen (AID 1130); settings: 635 nm fluorescence, higher = more signal;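 further: composite of spot emission at 667 nm and signal to noise over triplicate slides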
[14] = test system: Fibrinogen (Alexa647-labelled); test: Alexa647-fibrinogen binding to printed small molecules – biochemical, small-molecule microarray, 635/667 nm fluorescence, artefact control for SMM control-protein annotation, profiling panel (AID 1131); settings: fibrinogen-A647 binding fluorescence, higher = more signal;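 further: z-score merges 667 nm fluorescence with per-spot signal-to-noise over triplicate slides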
[15] = target: Follistatin (Homo sapiens) (UniProt P19883); test: FST protein binding to printed compounds – biochemical, small-molecule microarray, 635/667 nm fluorescence, primary screen (AID 1132); settings: 635 nm fluorescence, higher = more signal
[16] = target: Fibroblast growth factor 2 (Homo sapiens) (UniProt P09038); test: basic fibroblast growth factor binding to printed compounds – biochemical, small-molecule microarray, 635/667 nm fluorescence, primary screen (AID 1133); settings: FGF2, fluorescence 635/667, higher = more signal
[17] = JC-1 mitochondrial potential readout, lung cancer cells – cell-based, A549, JC-1 fluorescence, basal, 24 h, 100 nL, profiling panel (AID 1138); settings: higher = more signal;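 further: A549 lung adenocarcinoma cells under basal conditions with no added stimulus; test concentration not given here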
[18] = test system: Lefty1; test: Lefty1 protein binding to printed compounds – biochemical, small-molecule microarray, 635/667 nm fluorescence, primary screen (AID 1139); settings: fluorescence 635/667, higher = more signal
[19] = test system: wheat germ agglutinin (Triticum aestivum), Alexa647-labelled; test: Alexa647-WGA lectin binding to printed small molecules – biochemical, small-molecule microarray, 635/667 nm fluorescence, artefact control for SMM control-protein annotation, profiling panel (AID 1140); settings: WGA-A647 binding, 635 nm fluorescence, higher = more signal;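 further: score merges 667 nm feature emission with signal to noise over triplicate slides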
[20] = target: Luciferin 4-monooxygenase (Photinus pyralis) (UniProt P08659); test: inhibition of purified Photinus pyralis luciferase – biochemical, luminescence, purified enzyme, 2006 set, primary screen (AID 1141); settings: purified firefly luciferase, SteadyGlo luminescence, 30 min; higher = more signal, called active from +8 up or from −8 down;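 further: cell-free assay with purified firefly luciferase at 100 ng per well in PBS; test concentration not given here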
Chain of Luciferin 4-monooxygenase (Photinus pyralis) (P08659 whole entry, looked up): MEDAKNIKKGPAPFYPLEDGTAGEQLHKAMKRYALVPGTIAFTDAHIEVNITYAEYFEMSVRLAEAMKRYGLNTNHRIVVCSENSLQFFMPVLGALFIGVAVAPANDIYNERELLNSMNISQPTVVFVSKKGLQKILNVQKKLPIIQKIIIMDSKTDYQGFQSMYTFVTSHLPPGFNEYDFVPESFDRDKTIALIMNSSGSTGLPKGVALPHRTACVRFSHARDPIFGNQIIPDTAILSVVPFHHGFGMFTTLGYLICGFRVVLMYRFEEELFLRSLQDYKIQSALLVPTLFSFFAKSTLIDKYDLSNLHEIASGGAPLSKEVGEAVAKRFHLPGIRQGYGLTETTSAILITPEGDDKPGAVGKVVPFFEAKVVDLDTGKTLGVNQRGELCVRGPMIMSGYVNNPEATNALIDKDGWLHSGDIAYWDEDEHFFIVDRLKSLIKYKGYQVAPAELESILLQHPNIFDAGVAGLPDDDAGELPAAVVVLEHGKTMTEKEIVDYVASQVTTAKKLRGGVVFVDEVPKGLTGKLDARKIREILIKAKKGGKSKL

Chain of Albumin (Bos taurus) (P02769 whole entry, looked up): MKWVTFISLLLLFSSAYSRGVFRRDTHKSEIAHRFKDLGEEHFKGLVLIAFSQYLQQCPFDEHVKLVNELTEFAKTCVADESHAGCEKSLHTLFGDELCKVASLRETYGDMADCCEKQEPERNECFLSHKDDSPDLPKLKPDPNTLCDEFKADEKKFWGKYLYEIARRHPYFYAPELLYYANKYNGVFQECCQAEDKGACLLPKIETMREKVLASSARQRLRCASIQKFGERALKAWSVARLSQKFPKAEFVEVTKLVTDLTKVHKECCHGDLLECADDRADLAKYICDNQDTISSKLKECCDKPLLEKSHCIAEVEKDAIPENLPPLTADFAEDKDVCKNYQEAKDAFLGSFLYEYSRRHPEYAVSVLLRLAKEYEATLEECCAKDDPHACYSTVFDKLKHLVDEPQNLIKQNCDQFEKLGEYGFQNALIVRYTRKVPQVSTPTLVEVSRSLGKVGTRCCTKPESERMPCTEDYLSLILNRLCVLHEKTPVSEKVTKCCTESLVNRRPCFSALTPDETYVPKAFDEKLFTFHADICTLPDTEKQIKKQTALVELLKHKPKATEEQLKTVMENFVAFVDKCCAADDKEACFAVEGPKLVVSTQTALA
Chain of Fibroblast growth factor 2 (Homo sapiens) (P09038 whole entry, looked up): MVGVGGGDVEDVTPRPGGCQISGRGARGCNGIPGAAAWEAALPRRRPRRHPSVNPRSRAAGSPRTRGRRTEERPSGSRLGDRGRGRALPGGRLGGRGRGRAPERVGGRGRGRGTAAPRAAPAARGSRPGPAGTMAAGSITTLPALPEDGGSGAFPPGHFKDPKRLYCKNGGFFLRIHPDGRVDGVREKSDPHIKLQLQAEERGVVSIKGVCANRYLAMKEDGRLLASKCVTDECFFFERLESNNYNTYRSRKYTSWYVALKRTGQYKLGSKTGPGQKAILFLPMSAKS
Chain of Focal adhesion kinase 1 (Homo sapiens) (Q05397 whole entry, looked up): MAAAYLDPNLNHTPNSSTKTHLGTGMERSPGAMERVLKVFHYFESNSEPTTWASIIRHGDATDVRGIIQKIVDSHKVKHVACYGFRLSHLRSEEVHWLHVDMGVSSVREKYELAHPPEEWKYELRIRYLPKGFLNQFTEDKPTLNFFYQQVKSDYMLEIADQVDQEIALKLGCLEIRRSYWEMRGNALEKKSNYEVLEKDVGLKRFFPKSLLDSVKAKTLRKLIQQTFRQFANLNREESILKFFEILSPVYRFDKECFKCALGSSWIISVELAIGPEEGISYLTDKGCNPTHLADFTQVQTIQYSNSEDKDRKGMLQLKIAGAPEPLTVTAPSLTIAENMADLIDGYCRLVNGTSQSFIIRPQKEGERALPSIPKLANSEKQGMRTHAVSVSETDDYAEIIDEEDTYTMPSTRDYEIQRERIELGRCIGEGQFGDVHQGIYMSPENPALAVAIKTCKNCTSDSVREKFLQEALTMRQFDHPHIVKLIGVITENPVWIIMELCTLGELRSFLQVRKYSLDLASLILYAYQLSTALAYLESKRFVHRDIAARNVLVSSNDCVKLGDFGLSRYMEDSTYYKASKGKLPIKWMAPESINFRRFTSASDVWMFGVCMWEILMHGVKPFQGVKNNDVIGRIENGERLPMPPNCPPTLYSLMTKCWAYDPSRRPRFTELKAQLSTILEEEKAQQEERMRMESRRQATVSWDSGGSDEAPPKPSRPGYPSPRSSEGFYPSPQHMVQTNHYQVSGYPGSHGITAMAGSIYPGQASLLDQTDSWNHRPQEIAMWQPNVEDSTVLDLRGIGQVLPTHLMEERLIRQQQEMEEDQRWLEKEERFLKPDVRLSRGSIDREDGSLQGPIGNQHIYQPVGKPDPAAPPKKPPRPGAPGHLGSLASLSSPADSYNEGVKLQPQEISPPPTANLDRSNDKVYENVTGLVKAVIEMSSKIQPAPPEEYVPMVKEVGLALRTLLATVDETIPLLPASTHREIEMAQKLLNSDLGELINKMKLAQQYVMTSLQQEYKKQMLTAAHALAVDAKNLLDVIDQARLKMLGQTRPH
Chain of Follistatin (Homo sapiens) (P19883 whole entry, looked up): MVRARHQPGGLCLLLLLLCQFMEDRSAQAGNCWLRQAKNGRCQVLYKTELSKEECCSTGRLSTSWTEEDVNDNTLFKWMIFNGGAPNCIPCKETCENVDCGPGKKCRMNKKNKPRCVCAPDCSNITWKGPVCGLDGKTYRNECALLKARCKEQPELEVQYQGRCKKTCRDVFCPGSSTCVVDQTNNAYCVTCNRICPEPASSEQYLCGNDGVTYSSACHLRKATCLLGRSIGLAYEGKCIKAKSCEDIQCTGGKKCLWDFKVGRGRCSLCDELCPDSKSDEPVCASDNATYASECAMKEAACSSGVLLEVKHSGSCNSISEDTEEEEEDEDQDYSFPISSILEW
Chain of Concanavalin-A (Canavalia ensiformis) (P02866 whole entry, looked up): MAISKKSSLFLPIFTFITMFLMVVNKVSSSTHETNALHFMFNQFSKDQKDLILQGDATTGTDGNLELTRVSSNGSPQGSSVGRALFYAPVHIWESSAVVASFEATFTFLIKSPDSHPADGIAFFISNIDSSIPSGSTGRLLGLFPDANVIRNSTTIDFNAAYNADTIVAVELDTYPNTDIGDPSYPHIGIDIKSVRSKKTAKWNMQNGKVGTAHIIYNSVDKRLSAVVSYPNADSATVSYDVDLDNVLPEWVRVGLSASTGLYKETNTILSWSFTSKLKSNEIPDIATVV

SMILES | composite z-score [1] | composite Z-score [2] | composite z-score [3] | composite z-score [4] | composite z-score [5] | composite z-score [6] | composite z-score [7] | composite z-score [8] | composite z-score [9] | composite z-score [10] | composite z-score [11] | composite z-score [12] | composite z-score [13] | composite z-score [14] | composite z-score [15] | composite z-score [16] | z-score [17] | composite z-score [18] | composite z-score [19] | z-score [20]
CC1(C)O[C@H]2OC([C@H](O)CON3C(=O)c4ccccc4C3=O)[C@H](O)[C@H]2O1 (stereo not given in full) | 0.107 | -0.282 (inactive) | -0.135 | 0.117 | 0.341 | -0.378 | -0.0948 | 0.29 | 0.0988 | -0.371 | 0.547 | -0.103 | 0.433 | 0.12 | 0.0275 | 0.495 | -0.487 | 0.291 | 0.561 | -0.317 (inactive)
CC(=O)OC[C@H]1O[C@@H](ON=C(C)C)[C@H](OC(C)=O)[C@@H](OC(C)=O)[C@@H]1OC(C)=O | -0.727 | -1.02 (inactive) | -0.0178 | -0.0272 | -0.755 | -0.775 | 0.694 | -0.743 | -0.736 | -1.09 | 0.759 | -1.41 | -0.242 | -0.515 | -1.27 | -0.109 | -0.191 | -1.03 | -0.88 | 0.316 (inactive)
CC(C)=NOC(C)CN1CCCc2nc(C)c(C)cc21 (stereo not given) | 0.297 | 0.672 (inactive) | 0.0482 | 0.0037 | 0.449 | 1.31 | 1.37 | 0.669 | 0.74 | 0.788 | -0.0115 | 0.964 | 0.232 | 0.484 | 0.724 | 0.753 | 0.354 | 0.947 | 0.323 | 0.57 (inactive)
O=C1C[C@@H](O)[C@@H](O)[C@@H]2[C@@H]3C(=O)N(Cc4ccccc4)C(=O)[C@@H]3CC[C@H]12 | -0.0028 | -0.082 (inactive) | 0.111 | -0.107 | 0.213 | -0.0842 | 0.23 | 0.184 | 0.415 | 0.941 | 0.0747 | 0.467 | 0.141 | 0.872 | 0.967 | 0.347 | -0.579 | 0.329 | 0.565 | 0.675 (inactive)
O=C1[C@H]2CCn3c(=O)n(Cc4cc5c(cc4Cl)OCO5)c(=O)n3[C@H]2[C@H](O)[C@@H]2O[C@H]12 | 0.662 | -0.0662 (inactive) | -0.15 | -0.14 | 0.29 | 0.242 | -0.14 | -0.435 | 0.716 | -0.0737 | 0.85 | -0.542 | -0.255 | 0.855 | 0.596 | 0.299 | -0.512 | 0.298 | 0.176 | -1.44 (inactive)
CC(CCN1CCCCc2nc(C)c(C)cc21)=NOC[C@@H](O)[C@H]1O[C@@H]2OC(C)(C)O[C@@H]2[C@H]1O | 0.814 | -0.379 (inactive) | -0.0363 | -0.166 | -0.378 | -0.461 | -0.258 | 0.0948 | 1.16 | -0.0142 | 3.04 | -0.491 | -0.319 | 1.01 | 0.416 | 0.937 | -0.584 | 1 | -0.163 | 0.766 (inactive)
Cc1cc(C)c(-c2cc([C@H](C)ON=C[C@@H](C)[C@H](OCc3ccccc3)C(C)C)on2)c(C)c1 | -0.365 | 0.687 (inactive) | -0.061 | -0.185 | -0.206 | -0.244 | -0.637 | -0.686 | -0.11 | -0.412 | -0.781 | -1.04 | 0.0063 | -1.82 | -0.158 | 0.133 | 1.18 | 0.116 | 0.528 | 0.82 (inactive)
CO[C@@H]1COC(=O)[C@H](COCc2ccccc2)NC(=O)CC=C[C@@H](C)[C@H](OC)COC(=O)[C@@H](C)NC(=O)CC=C[C@H]1C | -0.764 | -0.0478 (inactive) | 0.127 | -0.126 | -0.557 | -0.887 | -0.184 | 0.0125 | 1.02 | -3.28 | -1.39 | -1.64 | -0.474 | -1.65 | 1.07 | 1.16 | 1.27 | 0.979 | -0.999 | -0.963 (inactive)
C[C@@H](c1ccccc1)N1C(=O)[C@H]2[C@H]3[C@H](O)[C@H](O)CC(=NOCc4ccccc4)[C@@H]3CC[C@H]2C1=O | 0.758 | 0.081 (inactive) | -0.0055 | -0.0467 | -0.247 | 0.043 | 0.017 | -0.105 | 0.823 | -0.577 | 0.151 | -0.513 | 0.0826 | 0.0844 | -0.7 | -0.0815 | -0.781 | -0.684 | 0.32 | 0.747 (inactive)
CCN1C(=O)[C@H]2[C@H]3[C@H](O)[C@H](O)CC(=NO[C@H](C)c4cn([C@H](CO)Cc5ccccc5)nn4)[C@@H]3CC[C@H]2C1=O | 0.818 | 0.444 (inactive) | 0.0539 | -0.135 | 0.412 | 0.785 | 1.39 | 1.1 | -0.0064 | 1.05 | 3.76 | 1.07 | 0.454 | 0.932 | 0.758 | 0.474 | -0.00321 | 0.734 | 1.15 | 0.275 (inactive)
CO[C@@H]1C=CCC(=O)N[C@@H](C)C(=O)OC[C@@H](OC)[C@H](C)C=CCC(=O)OC[C@H]1C | -1.01 | 0.914 (inactive) | -0.0967 | -0.123 | -0.689 | -1.2 | 0.0645 | 0.451 | 1.49 | -1.09 | 0.207 | -0.724 | -0.397 | -0.556 | 1.39 | 0.615 | 1.04 | 1.59 | -0.87 | -0.461 (inactive)
